According to PubChem BioAssay:
Values without a mark were called inactive. The rule behind the calls is not given here.

Each compound was assayed against Pantothenate synthetase (Mycobacterium tuberculosis (strain ATCC 25618 / H37Rv)) (UniProt P9WIL5) (assay: Recombinant Mtb pantothenate synthetase (PanC) inhibitors, coupled enzyme, confirmatory (AID 375;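 note: 0% = full reaction with vehicle and 100% = no enzyme background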)). Details: coupled enzyme assay; at 10 µM, stronger effect = higher value.
Sequence of Pantothenate synthetase (Mycobacterium tuberculosis (strain ATCC 25618 / H37Rv)) (P9WIL5 whole entry, looked up): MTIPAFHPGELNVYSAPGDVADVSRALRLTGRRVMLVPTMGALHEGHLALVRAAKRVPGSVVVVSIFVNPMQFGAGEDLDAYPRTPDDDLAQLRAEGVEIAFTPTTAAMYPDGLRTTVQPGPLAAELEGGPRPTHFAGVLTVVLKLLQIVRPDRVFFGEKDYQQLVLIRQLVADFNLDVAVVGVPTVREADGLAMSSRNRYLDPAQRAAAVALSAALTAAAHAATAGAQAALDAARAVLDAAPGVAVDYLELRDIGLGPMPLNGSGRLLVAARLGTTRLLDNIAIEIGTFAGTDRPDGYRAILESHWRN

**Q.** O=C(Nc1cccc(F)c1)C1C2C=CC3(CN(CCCN4CCOCC4)C(=O)C13)O2 (stereo not given) was tested. Which inhibition did it give?
**A.** The inhibition was 0%.

**Q.** COc1ccc(CC(=O)N2CCOCC2)cc1OC was tested. Which inhibition did it give?
**A.** Its inhibition is 2%.

**Q.** How did the inhibition turn out when Cc1noc(C)c1C(=O)Nc1ccc(Cl)cc1C(F)(F)F was run?
**A.** The inhibition was 4%.

**Q.** How did the inhibition turn out when COc1ccccc1-n1nnnc1SCc1cc2c(cc1Br)OCO2 was run?
**A.** Its inhibition is 0%.

**Q.** For CCN(CC)CCCNC1CCS(=O)(=O)C1 (stereo not given), which inhibition is on record?
**A.** Its inhibition is 1%.

**Q.** For CCN(CC(=O)NC1CCS(=O)(=O)C1)C(=O)C(c1ccccc1)c1ccccc1 (stereo not given), which inhibition is on record?
**A.** Its inhibition is 1%.

**Q.** With CC1(c2ccc(OC(F)F)cc2)NC(=O)N(CC(=O)Nc2ccc3c(c2)OCO3)C1=O (stereo not given) as the compound, how does the inhibition read?
**A.** Its inhibition is 3%.

**Q.** How did the inhibition turn out when COc1ccccc1N(CC(=O)NCc1ccccn1)S(C)(=O)=O was run?
**A.** Its inhibition is 0%.

**Q.** With COc1ccc(N(C)C(=O)CCS(=O)(=O)c2cccc3nonc23)c(OC)c1 as the compound, how does the inhibition read?
**A.** The inhibition was 0%.

**Q.** O=C(CCCN1C(=O)c2ccccc2C1=O)N1CCC(c2ccccc2)C1 (stereo not given) was tested. Which inhibition did it give?
**A.** Its inhibition is 4%.

**Q.** CC1CCCCN1S(=O)(=O)c1ccc(NC(=O)c2cccs2)cc1 (stereo not given) was tested. Which inhibition did it give?
**A.** The inhibition was 0%.

**Q.** Which inhibition does the source give for c1ccc(Cc2nn3c(Cn4cnc5ccccc54)nnc3s2)cc1 here?
**A.** Its inhibition is 4%.

**Q.** How did the inhibition turn out when O=S(=O)(NCc1cccnc1)c1cccc2nsnc12 was run?
**A.** The inhibition was 12%.

**Q.** How did the inhibition turn out when Cc1cc(C)n(CCc2nc(-c3cccs3)cs2)n1 was run?
**A.** The inhibition was 2%.

**Q.** How did the inhibition turn out when O=C(CCN1C(=O)c2ccccc2C1=O)N1CCN(C(=O)c2ccccc2)CC1 was run?
**A.** The inhibition was 0%.

**Q.** How did the inhibition turn out when O=C(OCc1nnc(-c2ccccc2)o1)c1ccc(S(=O)(=O)NCc2ccco2)cc1 was run?
**A.** The inhibition was 0%.

**Q.** How did the inhibition turn out when Cc1ccc(NC(=O)C2CC=CCC2C(=O)N2CCCCC2)cc1 (stereo not given) was run?
**A.** The inhibition was 0%.

**Q.** How did the inhibition turn out when COc1ccc(-n2cc(-c3ccccc3)c3c(N4CCN(CCO)CC4)ncnc32)cc1 was run?
**A.** Its inhibition is 0%.

**Q.** How did the inhibition turn out when CCOC(=O)C1CCCN(c2c(NCc3ccco3)c(=O)c2=O)C1 (stereo not given) was run?
**A.** The inhibition was 0%.

**Q.** Which inhibition does the source give for O=C(O)CCCC(=O)NCCc1ccncc1 here?
**A.** Its inhibition is 0%.

**Q.** With CC(C(=O)Nc1ccccc1-c1ccccc1)N1CCOCC1 (stereo not given) as the compound, how does the inhibition read?
**A.** The inhibition was 1%.

**Q.** How did the inhibition turn out when CC(C(=O)c1ccccc1)n1cnc2ccccc2c1=O (stereo not given) was run?
**A.** The inhibition was 9%.

**Q.** Which inhibition does the source give for CC(=O)c1ccc(OCC(O)CN2CC(C)OC(C)C2)cc1 (stereo not given) here?
**A.** Its inhibition is 0%.

**Q.** How did the inhibition turn out when COC(=O)c1ccccc1S(=O)(=O)N(Cc1cc2cc3c(cc2[nH]c1=O)OCO3)C1CCCCC1 was run?
**A.** The inhibition was 1%.

**Q.** Which inhibition does the source give for O=c1[nH]c(/C(=N\O)c2ccccc2)no1 here?
**A.** Its inhibition is 0%.

**Q.** With COc1ccccc1N(CC(=O)NC1CCCC1)C(=O)CCC(=O)Nc1cc(C)on1 as the compound, how does the inhibition read?
**A.** The inhibition was 0%.

**Q.** For O=C(O)c1ccccc1Nc1cccc(C(F)(F)F)c1, which inhibition is on record?
**A.** Its inhibition is 2%.

**Q.** Which inhibition does the source give for Cc1cc(C)c(NC(=O)CSc2nc3c(c(=O)n2C)SC(C)C3)c(C)c1 (stereo not given) here?
**A.** Its inhibition is 0%.

**Q.** For COc1ccccc1C(=O)n1nc(-c2ccccc2)nc1N, which inhibition is on record?
**A.** The inhibition was 2%.

**Q.** O=C1CCCCCC1C1(O)C(=O)Nc2ccccc21 (stereo not given) was tested. Which inhibition did it give?
**A.** The inhibition was 7%.

**Q.** How did the inhibition turn out when CCCCNC(=O)NS(=O)(=O)c1ccc(C)cc1 was run?
**A.** Its inhibition is 0%.

**Q.** Cc1nc2nc(-c3cccnc3)nn2c(C)c1Cl was tested. Which inhibition did it give?
**A.** Its inhibition is 0%.

**Q.** How did the inhibition turn out when O=C(c1ccc2c(c1)[nH]c(=S)n1c3ccccc3nc21)N1CCN(c2ncccn2)CC1 was run?
**A.** Its inhibition is 8%.

**Q.** With CC1(C)Cc2c(c(=S)nc(-c3ccccc3)n2CCO)CO1 as the compound, how does the inhibition read?
**A.** The inhibition was 9%.

**Q.** For Cc1cc(C)c2c(n1)nn1c(NCCCN3CCOCC3)cc(C)nc21, which inhibition is on record?
**A.** Its inhibition is 9%.

**Q.** How did the inhibition turn out when O=c1c(-c2ccc(Br)cc2)coc2c(CN3CCOCC3)c(O)ccc12 was run?
**A.** The inhibition was 0%.

**Q.** For Cc1cn2c(-c3ccc(Cl)cc3)nnc2s1, which inhibition is on record?
**A.** The inhibition was 0%.

**Q.** For CCOC(=O)c1c(C)n(C)c2ccc(OC)c(NC(=O)CCN3CCSCC3)c12, which inhibition is on record?
**A.** Its inhibition is 2%.

**Q.** CCCOC(=O)c1[nH]c2c(c1C)C(=O)CC(c1ccc(OC)c(OC)c1)C2 (stereo not given) was tested. Which inhibition did it give?
**A.** Its inhibition is 0%.

**Q.** For Cc1ccc(C2C3CN(C(C)C)CC=C3C(C#N)=C(N)C2(C#N)C#N)cc1 (stereo not given), which inhibition is on record?
**A.** The inhibition was 0%.
